Source: PubChem BioAssay
MARV entry inh: blocks Marburg virus binding to or entry into cells. Marburg virus pseudotyped entry inhibition, cell reporter. actives 1.8% (n = 300,000). Potency, µM (top dose mostly 37.8 µM), for inactives: top-dose activity change, negative = inhibition, actives largely listed as inhibitors; calls by dose curve; tested in HEK293 cells; note: potency is the fitted concentration of half-maximal effect; % is set by controls: 0 for no effect and ±100 for the full control effect
LASV entry inh: Lassa virus entry inhibition; Potency, µM (doses to about 37.9 µM), without a hit: top-dose activity change, negative = inhibition, hits mostly inhibitors; actives 1.2% (n = 300,000); Lassa virus pseudotype entry inhibition, cell reporter; AID 540256; calls by dose curve; tested in HEK293 cells; note: potency is the fitted concentration of half-maximal effect; % is set by controls: 0 for no effect and ±100 for the full control effect; nearly all actives have a fitted effect of over 50% in size
Shiga toxin inh: inhibitors of Shiga toxin in Vero cells. Vero cells, Shiga toxin protein synthesis inhibition reporter. inhibition, % at 38.7 µM. actives 9.2% (n = 290,000). AID 2315; in the data active = inhibition mostly above about 28%, no sharp cut-off; inactive = mostly below about 43%; note: 0% is about no effect
Cycloheximide cs: counter-screen for Shiga toxin inhibitors: cycloheximide protein synthesis inhibition | cell reporter, cycloheximide protein synthesis inhibition counterscreen | max response, % | actives 12% (n = 300,000); in the data active = max response mostly above about 13%, no sharp cut-off; inactive = mostly below about 14%; note: read at 38.3 µM for the half of the compounds with a filed dose; 0% is about no effect
Pf growth 96h: inhibits malaria parasite growth, 96 h; P. falciparum luciferase reporter growth, 96 h; actives 6.9% (n = 320,000); Potency, µM (doses to about 28.7 µM), for inactives: at the highest dose activity change, negative = inhibition, actives largely listed as inhibitors; AID 504834; note: potency is the fitted concentration of half-maximal effect; % is set by controls: 0 for no effect and ±100 for the full control effect
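Readout is luminescence from an integrated firefly luciferase in P. falciparum. Red cells, 2% hematocrit and 0.05% parasitemia final, were cultured with compound through two parasite generations (96 hours) at 37 C, 5% CO2.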
Pf growth 48h: inhibits P. falciparum growth in the first generation, 48 h; P. falciparum luciferase growth in erythrocytes, 48 h; Potency, µM (top dose mostly 28.7 µM), without a hit: at the top dose activity change, negative = inhibition, hits mostly inhibitors; actives 5.9% (n = 310,000); note: potency is the fitted concentration of half-maximal effect; % is set by controls: 0 for no effect and ±100 for the full control effect
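Parasite viability was followed by luminescence of a genomically integrated firefly luciferase. Cultures held 0.1% parasitemia at 2% hematocrit (final), incubated under 5% CO2 at 37 C.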
Numbers without * were called inactive; u = inconclusive; x = no result shown; ! = not active in a repeat; [ ] = dose if it differs, or a comment. Sampled rows, rich in hits. Any-hit rate of the full collection: about 19%. Unless noted, calls come from the whole dose curve; as a rule, active = well fitted inhibition curve with a large enough effect; inconclusive = small, poorly fitted or top-dose-only effect, or another doubt; inactive = no such curve, though single readings can be large or run the other way.

SMILES	MARV entry inh	LASV entry inh	Shiga toxin inh	Cycloheximide cs	Pf growth 96h	Pf growth 48h
O=C(O)c1cc(-c2ccc(O)cc2)on1	-2.6%[46.1 µM]	-25.2%	3.3	-0.9	u	7.5%
COC(=O)c1c(N2C(=O)Nc3ccccc3N2O)sc(C)c1C	x	x	-1.9	-2.1	5.22µM*	3.6%
Clc1ccc(OCCCN2CCCCC2)c(Br)c1	14.6µM*	u	12.2*	70.9*	u	31.5%
COC(=O)c1c(-c2ccc(OC)cc2)oc2ccccc12	x	x	-6.6	-1.9	48.9%	0.0%
Cc1ccc(CN2CC(C(=O)Nc3ccccc3N3CCCC3)CC2=O)cc1 (centres undefined)	-0.1%[46.1 µM]	-1.8%	x	x	-20.3%	u
CCN(CC)c1ccc2cc(-c3nc(-c4ccc(OC)cc4)cs3)c(=O)oc2c1	u	1.2%	1.9	-1.7	-7.3%	18.7%
Nc1nc(CN2CCN(c3ccccc3)CC2)nc(N2CCCc3ccccc32)n1	10.4%	-19.3%	18.8	-4.3	9.28µM*	u
COc1cccc(C2c3c(-c4ccccc4O)n[nH]c3C(=O)N2Cc2cccnc2)c1 (centres undefined)	-8.1%[46.1 µM]	u	x	x	x	x
COc1cc(C(C(=O)NC2CCCCC2)N(C(=O)Cc2c[nH]c3ccccc23)c2ccccc2C)cc(OC)c1OC (centres undefined)	u	-23.4%	-10.3	-2.0	u	13.1µM*
CCc1ccc2c(c1)CCCN2C(=O)c1ccccc1C(=O)O	u	-6.1%	-9.7	-1.7	x	u
O=CN1Cc2[nH]c3ccccc3c2N(c2ccc(Cl)cc2)C1=O	-11.0%	3.6%	-7.4	-0.7	9.28µM*	x
O=C(Nc1ccc(Cl)c(C(F)(F)F)c1)C1CCCN(S(=O)(=O)c2cccc3cccnc23)C1 (centres undefined)	x	5.62µM*	x	x	x	x
COc1c2occc2c(OC(C)=O)c2c(=O)cc(C)oc12	16.4%	-0.9%	-9.2	-1.1	34.4%	38.8%
CC1(C)NC(=O)N(CCOCCOc2ccccc2)C1=O	u	-9.3%	12.2	9.6	20.3%	x
S=c1[nH]nc(-c2ccco2)n1/N=C/c1cccc(Cl)c1	u	6.7%	-3.9	-0.8	116.0%	83.3%
O=C(Nc1nc2ccccc2n1CCN1CCOCC1)c1cn(-c2ccccc2)nc1-c1ccccc1	u	u	-12.3	6.8	u	10.4µM*
CN1/C(=C/C(=O)c2nc(S(C)(=O)=O)ncc2Cl)C(C)(C)c2ccccc21	u	15.8µM*	-24.8	-13.3	x	-14.7%
CCN1CCCC1CNCc1ccccc1OCc1ccc(F)cc1 (centres undefined)	u	-16.5%	-16.2	-1.5	x	10.4µM*
O=C(Cc1ccccc1)Nc1cccc(NC(=O)c2cccs2)c1	u	2.7%	3.6	1.0	u	u
Cc1ccc(NC(=O)Cn2cnc(C(=O)Nc3ccc(C)c(C)c3)n2)cc1C	3.9%	x	x	x	x	x
O=C(CSc1n[nH]c(-c2ccccn2)n1)Nc1ccc(F)cc1	u	10µM*	-6.9	-1.0	-8.4%	u
COc1ccc(CC(=S)N2CCOCC2)cc1F	-3.7%	9.0%	15.6	1.2	3.6%	9.0%
COc1ccc(NC(=O)CN2CCCC2)cc1	1.3%	u	x	12.6	-4.9%	-16.8%
CCCCCCC1/C(=N\NC(=O)c2ccccc2)CCC1C(=O)OC (centres undefined)	x	x	80.1*	35.0*	-16.2%	x
O=C(C1CCCN(S(=O)(=O)c2cccc3nonc23)C1)N1CCN(c2cccc(Cl)c2)CC1 (centres undefined)	23.1µM*!	4.9%[46.1 µM]	-5.7	-1.9	7.38µM*	x
SMILES	MARV entry inh	LASV entry inh	Shiga toxin inh	Cycloheximide cs	Pf growth 96h	Pf growth 48h
Cc1c(-c2ccccc2)nc2ccccc2c1C(=O)Nc1ccncc1	u	0.4%[46.1 µM]	-13.9	-4.3	0.329µM*	1.65µM*
CCn1c(-c2ccc[nH]c2=O)nc2ccccc21	x	x	-5.9	1.4	44.8%	20.3%
CC(NC(=O)c1cccs1)C(c1cccs1)N1CCN(c2ccccc2)CC1 (centres undefined)	-13.2%	u	-6.3	-1.8	-6.4%	9.28µM*
COc1ccc2oc(=O)c(C(=O)n3ccc(C)n3)cc2c1	15.9%	-25.2%[14.3 µM]	-14.2	2.0	x	3.8%
C=CCc1cccc2cc(C(=O)Nc3ccc(F)cc3)c(=O)oc12	u	12.7%[46.1 µM]	0.0	10.6*	0.0%	5.7%
N=c1oc2ccccc2cc1-c1nc(-c2ccccc2)cs1	12.7%	-2.3%	45.3*	41.9*	23.1%	39.2%
